Assay [1] concerns the target Calcium/calmodulin-dependent protein kinase type II subunit alpha (Homo sapiens) (UniProt Q9UQM7). The conditions noted are these: at 1 µM.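 Also: reported value is a mean percent inhibition of CAMK2A.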
The target of assay [2] is Calcium/calmodulin-dependent protein kinase type II subunit delta (Homo sapiens) (UniProt Q13557). The following applies: at 0.1 µM.
The target is the same in assay [3]. The following applies: at 1 µM.
The target in assay [4] is T1, Calcium/calmodulin-dependent protein kinase type IV (Homo sapiens) (UniProt Q16566).
T1 sequence (whole entry): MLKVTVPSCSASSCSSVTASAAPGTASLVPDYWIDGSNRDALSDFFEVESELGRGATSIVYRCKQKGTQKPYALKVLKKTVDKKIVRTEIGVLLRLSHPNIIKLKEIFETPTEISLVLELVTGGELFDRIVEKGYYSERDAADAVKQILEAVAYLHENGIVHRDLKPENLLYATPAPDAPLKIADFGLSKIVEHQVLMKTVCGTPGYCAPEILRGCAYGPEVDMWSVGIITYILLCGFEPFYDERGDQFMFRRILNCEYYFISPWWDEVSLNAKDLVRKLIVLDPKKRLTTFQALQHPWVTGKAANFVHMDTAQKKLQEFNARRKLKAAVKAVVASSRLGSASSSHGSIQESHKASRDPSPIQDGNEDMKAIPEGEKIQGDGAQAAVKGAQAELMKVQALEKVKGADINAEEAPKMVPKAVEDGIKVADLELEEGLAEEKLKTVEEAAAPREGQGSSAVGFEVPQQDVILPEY
The following applies: at 0.1 µM.

Assay [5] addresses T1, Calcium/calmodulin-dependent protein kinase type IV (Homo sapiens). The following applies: at 1 µM.
Assay [6] concerns the target T2, Serine/threonine-protein kinase Chk1 (Homo sapiens) (UniProt O14757).
T2 sequence (whole entry): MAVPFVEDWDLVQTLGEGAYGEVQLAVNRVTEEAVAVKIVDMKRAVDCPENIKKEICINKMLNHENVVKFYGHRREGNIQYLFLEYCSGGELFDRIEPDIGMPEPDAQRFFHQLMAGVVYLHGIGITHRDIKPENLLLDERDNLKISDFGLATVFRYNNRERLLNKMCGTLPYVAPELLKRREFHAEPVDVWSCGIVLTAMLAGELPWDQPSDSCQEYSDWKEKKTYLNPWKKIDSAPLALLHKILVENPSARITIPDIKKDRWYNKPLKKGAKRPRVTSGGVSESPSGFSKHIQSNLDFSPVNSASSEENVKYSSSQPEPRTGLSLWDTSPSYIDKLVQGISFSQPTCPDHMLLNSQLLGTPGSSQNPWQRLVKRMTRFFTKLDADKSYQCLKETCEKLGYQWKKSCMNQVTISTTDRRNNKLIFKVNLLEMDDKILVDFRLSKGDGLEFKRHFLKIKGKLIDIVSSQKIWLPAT
The conditions noted are these: at 0.1 µM.

Assay [7] addresses T2, Serine/threonine-protein kinase Chk1 (Homo sapiens). The conditions noted are these: at 1 µM.
For assay [8], the target named is Serine/threonine-protein kinase Chk2 (Homo sapiens) (UniProt O96017). The following applies: at 0.1 µM.
Sequence of Serine/threonine-protein kinase Chk2 (Homo sapiens) (O96017 whole entry): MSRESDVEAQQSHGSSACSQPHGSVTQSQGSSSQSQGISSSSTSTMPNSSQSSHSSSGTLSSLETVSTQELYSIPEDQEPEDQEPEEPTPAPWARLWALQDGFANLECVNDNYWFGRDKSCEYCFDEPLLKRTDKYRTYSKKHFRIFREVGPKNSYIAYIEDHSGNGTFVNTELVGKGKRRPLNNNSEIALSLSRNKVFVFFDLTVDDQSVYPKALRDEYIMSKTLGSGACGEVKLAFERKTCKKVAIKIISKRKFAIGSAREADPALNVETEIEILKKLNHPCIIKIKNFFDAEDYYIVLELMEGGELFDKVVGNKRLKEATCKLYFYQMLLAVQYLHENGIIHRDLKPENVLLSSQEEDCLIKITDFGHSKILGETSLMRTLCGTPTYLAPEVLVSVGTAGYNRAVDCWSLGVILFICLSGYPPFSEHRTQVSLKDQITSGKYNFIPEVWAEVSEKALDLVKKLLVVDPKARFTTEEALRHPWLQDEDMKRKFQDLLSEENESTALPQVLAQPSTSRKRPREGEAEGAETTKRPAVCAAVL
Assay [9] has the same target. The conditions noted are these: at 1 µM.
The target in assay [10] is Death-associated protein kinase 1 (Homo sapiens) (UniProt P53355). The following applies: at 0.1 µM.
Assay [11] shares this target. The conditions noted are these: at 1 µM.
Assay [12] concerns the target T3, Serine/threonine-protein kinase DCLK2 (Homo sapiens) (UniProt Q8N568).
T3 sequence (whole entry): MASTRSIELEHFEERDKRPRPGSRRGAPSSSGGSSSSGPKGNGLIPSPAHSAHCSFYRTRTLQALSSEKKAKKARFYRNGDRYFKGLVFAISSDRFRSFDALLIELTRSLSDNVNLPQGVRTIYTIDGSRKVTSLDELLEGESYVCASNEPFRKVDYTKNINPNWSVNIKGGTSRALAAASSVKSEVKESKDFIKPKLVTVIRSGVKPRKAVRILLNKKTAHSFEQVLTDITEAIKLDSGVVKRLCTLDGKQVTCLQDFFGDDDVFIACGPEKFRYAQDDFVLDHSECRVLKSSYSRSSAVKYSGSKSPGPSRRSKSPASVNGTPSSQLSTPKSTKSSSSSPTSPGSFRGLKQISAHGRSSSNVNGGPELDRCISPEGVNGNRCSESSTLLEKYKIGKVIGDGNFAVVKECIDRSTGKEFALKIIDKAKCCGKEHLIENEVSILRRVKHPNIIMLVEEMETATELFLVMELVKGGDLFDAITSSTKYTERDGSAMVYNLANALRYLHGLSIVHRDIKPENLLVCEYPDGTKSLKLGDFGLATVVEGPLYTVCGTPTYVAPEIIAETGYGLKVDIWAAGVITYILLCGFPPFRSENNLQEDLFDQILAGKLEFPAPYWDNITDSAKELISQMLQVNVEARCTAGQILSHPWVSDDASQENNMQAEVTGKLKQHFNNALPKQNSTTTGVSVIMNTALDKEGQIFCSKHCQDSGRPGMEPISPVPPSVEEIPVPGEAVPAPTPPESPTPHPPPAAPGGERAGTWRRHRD
The conditions noted are these: at 0.1 µM.

For assay [13], the target named is T3, Serine/threonine-protein kinase DCLK2 (Homo sapiens). The following applies: at 1 µM.
The target in assay [14] is MAP kinase-activated protein kinase 2 (Homo sapiens) (UniProt P49137). The conditions noted are these: at 0.1 µM.
Sequence of MAP kinase-activated protein kinase 2 (Homo sapiens) (P49137 whole entry, looked up): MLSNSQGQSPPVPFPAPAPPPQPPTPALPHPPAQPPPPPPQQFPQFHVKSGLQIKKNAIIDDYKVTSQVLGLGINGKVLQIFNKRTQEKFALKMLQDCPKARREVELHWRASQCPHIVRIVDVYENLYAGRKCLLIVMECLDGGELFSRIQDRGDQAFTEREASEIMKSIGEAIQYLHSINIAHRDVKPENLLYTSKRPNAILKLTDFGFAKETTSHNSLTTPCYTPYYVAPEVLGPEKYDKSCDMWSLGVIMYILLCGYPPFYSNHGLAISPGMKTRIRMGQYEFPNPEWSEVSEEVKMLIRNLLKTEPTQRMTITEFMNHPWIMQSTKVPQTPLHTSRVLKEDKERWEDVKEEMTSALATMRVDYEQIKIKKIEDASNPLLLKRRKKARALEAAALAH
Assay [15] has the same target. The conditions noted are these: at 1 µM.
Assay [16] concerns the target MAP kinase-activated protein kinase 3 (Homo sapiens) (UniProt Q16644). The conditions noted are these: at 0.1 µM.
For assay [17] the target is unchanged. The conditions noted are these: at 1 µM.
The target in assay [18] is Serine/threonine-protein kinase MARK1 (Homo sapiens) (UniProt Q9P0L2). The following applies: at 0.1 µM.
Sequence of Serine/threonine-protein kinase MARK1 (Homo sapiens) (Q9P0L2 whole entry, looked up): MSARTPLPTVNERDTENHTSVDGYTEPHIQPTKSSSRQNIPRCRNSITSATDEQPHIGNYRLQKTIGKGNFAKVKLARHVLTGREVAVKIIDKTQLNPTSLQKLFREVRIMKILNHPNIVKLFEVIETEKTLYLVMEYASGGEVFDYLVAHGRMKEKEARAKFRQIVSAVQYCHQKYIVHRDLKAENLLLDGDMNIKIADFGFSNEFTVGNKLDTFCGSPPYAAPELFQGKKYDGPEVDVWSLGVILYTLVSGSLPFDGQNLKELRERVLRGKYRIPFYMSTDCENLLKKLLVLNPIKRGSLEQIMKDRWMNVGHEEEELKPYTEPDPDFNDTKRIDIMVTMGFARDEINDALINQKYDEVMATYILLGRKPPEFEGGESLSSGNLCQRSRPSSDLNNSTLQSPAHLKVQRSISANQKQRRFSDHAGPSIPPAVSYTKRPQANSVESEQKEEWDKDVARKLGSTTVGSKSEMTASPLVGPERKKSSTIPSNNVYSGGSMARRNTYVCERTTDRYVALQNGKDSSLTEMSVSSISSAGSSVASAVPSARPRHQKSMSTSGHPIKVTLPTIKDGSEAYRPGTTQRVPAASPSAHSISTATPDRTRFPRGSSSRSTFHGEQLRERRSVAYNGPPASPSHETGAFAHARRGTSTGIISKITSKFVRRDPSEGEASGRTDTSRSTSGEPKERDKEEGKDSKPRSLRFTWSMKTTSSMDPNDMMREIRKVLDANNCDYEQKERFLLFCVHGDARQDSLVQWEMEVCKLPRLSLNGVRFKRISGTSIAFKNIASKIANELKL
Assay [19] has the same target. The conditions noted are these: at 1 µM.
Assay [20] concerns the target MAP/microtubule affinity-regulating kinase 3 (Homo sapiens) (UniProt P27448). The conditions noted are these: at 0.1 µM.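 Also: mean percent inhibition of MARK3 kinase activity, measured within the GSK PKIS screening panel.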

The structures appear in SMILES notation.

Sequence of MAP kinase-activated protein kinase 3 (Homo sapiens) (Q16644 whole entry, looked up): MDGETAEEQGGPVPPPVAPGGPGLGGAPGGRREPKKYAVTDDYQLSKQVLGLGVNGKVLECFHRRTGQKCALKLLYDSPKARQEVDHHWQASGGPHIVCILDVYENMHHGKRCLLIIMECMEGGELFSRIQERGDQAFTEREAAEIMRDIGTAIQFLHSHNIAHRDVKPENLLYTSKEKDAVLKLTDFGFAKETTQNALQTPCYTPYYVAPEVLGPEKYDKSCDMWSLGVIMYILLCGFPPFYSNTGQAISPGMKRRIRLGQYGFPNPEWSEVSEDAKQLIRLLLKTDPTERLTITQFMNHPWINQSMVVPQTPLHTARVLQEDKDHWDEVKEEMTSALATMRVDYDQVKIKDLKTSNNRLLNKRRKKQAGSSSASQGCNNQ
Sequence of MAP/microtubule affinity-regulating kinase 3 (Homo sapiens) (P27448 whole entry, looked up): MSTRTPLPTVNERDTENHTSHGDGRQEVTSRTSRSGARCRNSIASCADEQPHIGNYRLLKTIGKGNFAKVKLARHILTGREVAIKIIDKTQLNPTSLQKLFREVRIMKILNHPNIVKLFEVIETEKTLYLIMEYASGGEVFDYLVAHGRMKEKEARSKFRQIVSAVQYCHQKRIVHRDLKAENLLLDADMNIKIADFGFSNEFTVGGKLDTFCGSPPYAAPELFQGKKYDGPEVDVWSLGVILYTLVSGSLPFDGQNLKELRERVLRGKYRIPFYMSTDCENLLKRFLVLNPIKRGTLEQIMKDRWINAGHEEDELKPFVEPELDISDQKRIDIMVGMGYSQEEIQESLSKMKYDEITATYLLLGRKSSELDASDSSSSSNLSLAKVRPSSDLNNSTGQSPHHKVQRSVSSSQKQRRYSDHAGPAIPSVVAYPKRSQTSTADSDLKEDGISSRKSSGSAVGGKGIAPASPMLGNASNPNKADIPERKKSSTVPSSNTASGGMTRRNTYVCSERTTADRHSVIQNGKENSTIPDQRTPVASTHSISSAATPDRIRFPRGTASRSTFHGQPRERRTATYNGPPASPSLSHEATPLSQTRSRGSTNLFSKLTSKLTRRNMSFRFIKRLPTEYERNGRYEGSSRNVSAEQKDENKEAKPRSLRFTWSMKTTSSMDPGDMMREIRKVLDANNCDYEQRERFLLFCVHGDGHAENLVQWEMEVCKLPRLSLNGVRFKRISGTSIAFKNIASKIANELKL
Sequence of Calcium/calmodulin-dependent protein kinase type II subunit alpha (Homo sapiens) (Q9UQM7 whole entry): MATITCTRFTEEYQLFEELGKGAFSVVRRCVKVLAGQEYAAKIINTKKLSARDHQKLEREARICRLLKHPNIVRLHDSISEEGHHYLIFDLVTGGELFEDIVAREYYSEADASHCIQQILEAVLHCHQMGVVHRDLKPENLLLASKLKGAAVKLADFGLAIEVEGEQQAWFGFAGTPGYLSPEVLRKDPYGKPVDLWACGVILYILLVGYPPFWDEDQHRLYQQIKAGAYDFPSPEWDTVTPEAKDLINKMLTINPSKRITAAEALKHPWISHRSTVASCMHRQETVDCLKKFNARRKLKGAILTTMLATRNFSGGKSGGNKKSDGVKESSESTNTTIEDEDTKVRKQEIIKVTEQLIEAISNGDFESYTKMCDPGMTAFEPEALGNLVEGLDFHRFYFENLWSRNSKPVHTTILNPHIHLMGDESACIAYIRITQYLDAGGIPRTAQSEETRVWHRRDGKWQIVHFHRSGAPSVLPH
Sequence of Calcium/calmodulin-dependent protein kinase type II subunit delta (Homo sapiens) (Q13557 whole entry): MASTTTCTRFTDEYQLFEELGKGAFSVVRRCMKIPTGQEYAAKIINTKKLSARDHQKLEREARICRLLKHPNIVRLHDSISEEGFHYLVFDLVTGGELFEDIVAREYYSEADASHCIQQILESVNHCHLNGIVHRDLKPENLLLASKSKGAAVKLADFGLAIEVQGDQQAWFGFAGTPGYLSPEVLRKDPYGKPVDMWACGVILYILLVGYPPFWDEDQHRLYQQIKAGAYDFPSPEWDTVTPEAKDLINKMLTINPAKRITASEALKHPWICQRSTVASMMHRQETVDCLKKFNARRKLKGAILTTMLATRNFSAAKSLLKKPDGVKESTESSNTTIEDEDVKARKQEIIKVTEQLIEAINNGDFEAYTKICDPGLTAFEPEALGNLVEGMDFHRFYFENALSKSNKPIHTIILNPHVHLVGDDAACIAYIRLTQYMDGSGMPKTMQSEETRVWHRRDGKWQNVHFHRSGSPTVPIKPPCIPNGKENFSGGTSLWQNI

In the case of `COc1ccc2[nH]c3c4[nH]c5ccc(OC)cc5c4c4c(c3c2c1)C(=O)NC4=O`, the inhibition in assay [1] is 22.9%; in [2], 17.4%; in assay [3], 57.6%; in assay [4], -5.78%; in assay [5], -3.69%; in [6], 22.4%. In addition, the inhibition was 65.6% in assay [7]; 81.2% in [8]; 83.4% in [9]; 2% in assay [10]; 24.8% in assay [11]; 1.24% in [12]. Besides, the inhibition amounted to 2.81% in assay [13]; 2.61% in [14]; 5.29% in assay [15]; 5.01% in assay [16]; 6.04% in [17]; 7.99% in assay [18]. Further, the inhibition in assay [19] came to 38.8%; in assay [20] it was 3.92%.

`CC1=C(C(=O)Nc2cc(Cl)c3[nH]ncc3c2)C(c2ccc(C(F)(F)F)cc2)CC(=O)N1` (stereo not given): the inhibition in [1] was 1.21%; in assay [2], 1.82%; in assay [3], 4.42%; in [4], -0.37%; in assay [5], 0.15%; in [6], 8.32%. In addition, the inhibition in assay [7] was found to be 11.4%; in [8], 6.46%; in assay [9] it was 7.48%; in assay [10] it was 9.05%; in [11], 10%; in assay [12], 3.55%. Further, the inhibition came out at 2.36% in assay [13]; 4.51% in assay [14]; 4.3% in [15]; 9.27% in assay [16]; 9.12% in [17]; 3.77% in assay [18]. In addition, the inhibition in assay [19] was 6.87%; in assay [20], 3.36%.

With `Nc1nc(-c2cccc(Cl)c2)c(-c2ccc3ncccc3n2)s1`, the inhibition is 2.48% in assay [1]; 2.83% in assay [2]; 3.46% in assay [3]; -2.8% in assay [4]; -4.36% in assay [5]; 9.85% in [6]. Also, the inhibition was determined as 12.6% in [7]; 10.1% in [8]; 12.7% in assay [9]; 12% in assay [10]; 15.4% in assay [11]; 1.69% in assay [12]. Also, the inhibition in assay [13] is 1.16%; in assay [14], 4.89%; in [15], 6.05%; in [16] it was 13.6%; in assay [17] it was 23.9%; in [18], 5.51%. Moreover, the inhibition in assay [19] stood at 4.17%; in assay [20], 2.28%.

Consider `Cc1cccc2c1NC(=O)/C2=N\Nc1ccc(S(N)(=O)=O)cc1`, for which the inhibition in assay [1] turned out to be 3.33%; in assay [2], 3.36%; in assay [3] it was 3.56%; in [4], 0.62%; in [5] it was 1.1%; in assay [6], 0.95%. Besides, the inhibition in assay [7] worked out at 5.04%; in [8], 1.68%; in [9], 2.64%; in assay [10], 3.69%; in assay [11], 4.75%; in assay [12] it was 0.74%. For the same compound, the inhibition in assay [13] came out at 2.14%; in [14], 1.37%; in assay [15], 1.1%; in assay [16], 2.44%; in assay [17], 2.04%; in assay [18], 1.81%. In addition, the inhibition amounted to 3.2% in assay [19] and 2.64% in [20].

`COC(=O)c1sc(-n2cnc3cc(OC)c(OC)cc32)cc1OCc1ccccc1C(F)(F)F`: the inhibition stood at 5.27% in assay [1]; 4.25% in [2]; 11.3% in assay [3]; 1.9% in assay [4]; 11.2% in assay [5]; 1.72% in [6]. For the same compound, the inhibition in [7] came to 2.67%; in [8], 3.73%; in assay [9], 4.65%; in [10], 0.08%; in [11], 1.94%; in assay [12], 2.16%. The inhibition came out at 0.62% in [13]; 1.81% in assay [14]; 1.73% in assay [15]; 4.86% in assay [16]; 5.46% in assay [17]; 2.71% in [18]. Further, the inhibition in assay [19] stood at 6.82%; in assay [20] it was 2.38%.

As for `CCN(CC)S(=O)(=O)c1ccc(OC)c(Nc2ncc(-c3ccccc3)o2)c1`, the inhibition in [1] was 6.08%; in [2], 2.08%; in [3], 8.27%; in assay [4], -0.4%; in assay [5], -1.66%; in assay [6], 1.49%. The inhibition in assay [7] was 2.79%; in assay [8], -0.98%; in [9] it was 2.66%; in assay [10], 4%; in assay [11] it was 4.29%; in assay [12] it was 2.03%. Further, the inhibition is 3.38% in [13]; 2.65% in assay [14]; 1.48% in assay [15]; 1.95% in [16]; -0.47% in [17]; 1.44% in assay [18]. Further, the results for the inhibition in [19] and in assay [20] were 2.58% and -0.45%, respectively.

For orientation: inhibition means the relative decrease from the control value, in per cent.

(Values after ChEMBL document CHEMBL1961873, “Compounds: GSK PKIS; Assays: Nanosyn kinase panel” (2012).)
